Data published in the supplement of paper PMC7411054.
Structures can show the parent of a compound that is named as a salt.

Columns and labels:
Experiment in all cases: phenotypically active (imaging signature differs from DMSO and reproducible) at any of 0.3-9 uM (binary (1 = active, 0 = inactive)); higher = active
Conditions in all cases: treatment time: 24 h
A549-ACTB-RAB5A = test system: A549-ACTB-RAB5A
Summary of the method: (§1)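 Four wells per concentration (0.3, 1, 3 or 9 µM) were treated for 24 h in each of fifteen gene-edited reporter lines from A549, HepG2 and WPMY1 cells, then imaged live. After normalising live-cell features to solvent control wells, deviation was defined as ≥3 of 4 wells lying past the 95th percentile of control Euclidean distances. Reproducibility was defined as a median replicate Pearson correlation above the 95th percentile of non-replicates. Both had to hold for phenotypic activity.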

A549-CANX-COX4 = test system: A549-CANX-COX4
Summary of the method: as §1

A549-GM130-SQSTM1 = test system: A549-GM130-SQSTM1
Summary of the method: as §1

A549-TP53BP1-CLTA = test system: A549-TP53BP1-CLTA
Summary of the method: as §1

A549-TUBA1B-RELA = test system: A549-TUBA1B-RELA
Summary of the method: as §1

HepG2-ACTB-RAB5A = test system: HepG2-ACTB-RAB5A
Summary of the method: as §1

HepG2-CANX-COX4 = test system: HepG2-CANX-COX4
Summary of the method: as §1

HepG2-GM130-SQSTM1 = test system: HepG2-GM130-SQSTM1
Summary of the method: as §1

HepG2-TP53BP1-CLTA = test system: HepG2-TP53BP1-CLTA
Summary of the method: as §1

HepG2-TUBA1B-RELA = test system: HepG2-TUBA1B-RELA
Summary of the method: as §1

WPMY1-ACTB-RAB5A = test system: WPMY1-ACTB-RAB5A
Summary of the method: as §1

WPMY1-CANX-COX4 = test system: WPMY1-CANX-COX4
Summary of the method: as §1

WPMY1-GM130-SQSTM1 = test system: WPMY1-GM130-SQSTM1
Summary of the method: as §1

WPMY1-TP53BP1-CLTA = test system: WPMY1-TP53BP1-CLTA
Summary of the method: as §1

WPMY1-TUBA1B-RELA = test system: WPMY1-TUBA1B-RELA
Summary of the method: as §1

Measured: phenotypically active

C/C=C1/[C@H]2C=C(C)C[C@]1(N)c1ccc(=O)[nH]c1C2 [Huperzine A]
inactive: A549-ACTB-RAB5A 0 | A549-CANX-COX4 0 | A549-GM130-SQSTM1 0 | A549-TP53BP1-CLTA 0 | A549-TUBA1B-RELA 0 | HepG2-ACTB-RAB5A 0 | HepG2-CANX-COX4 0 | HepG2-GM130-SQSTM1 0 | HepG2-TP53BP1-CLTA 0 | HepG2-TUBA1B-RELA 0 | WPMY1-ACTB-RAB5A 0 | WPMY1-CANX-COX4 0 | WPMY1-GM130-SQSTM1 0 | WPMY1-TP53BP1-CLTA 0 | WPMY1-TUBA1B-RELA 0

CNS(=O)(=O)CCc1ccc2[nH]cc(C3CCN(C)CC3)c2c1 [naratriptan]
inactive: A549-ACTB-RAB5A 0 | A549-CANX-COX4 0 | A549-GM130-SQSTM1 0 | A549-TP53BP1-CLTA 0 | A549-TUBA1B-RELA 0 | HepG2-ACTB-RAB5A 0 | HepG2-CANX-COX4 0 | HepG2-GM130-SQSTM1 0 | HepG2-TP53BP1-CLTA 0 | HepG2-TUBA1B-RELA 0 | WPMY1-ACTB-RAB5A 0 | WPMY1-CANX-COX4 0 | WPMY1-GM130-SQSTM1 0 | WPMY1-TP53BP1-CLTA 0 | WPMY1-TUBA1B-RELA 0

CN1CC(=O)N2[C@H](c3ccc4c(c3)OCO4)c3[nH]c4ccccc4c3C[C@@H]2C1=O [tadalafil]
inactive: A549-ACTB-RAB5A 0 | A549-CANX-COX4 0 | A549-GM130-SQSTM1 0 | A549-TP53BP1-CLTA 0 | A549-TUBA1B-RELA 0 | HepG2-ACTB-RAB5A 0 | HepG2-CANX-COX4 0 | HepG2-GM130-SQSTM1 0 | HepG2-TP53BP1-CLTA 0 | HepG2-TUBA1B-RELA 0 | WPMY1-ACTB-RAB5A 0 | WPMY1-CANX-COX4 0 | WPMY1-GM130-SQSTM1 0 | WPMY1-TP53BP1-CLTA 0 | WPMY1-TUBA1B-RELA 0

COC(=O)C1=CO[C@@H](O[C@@H]2O[C@H](CO)[C@@H](O)[C@H](O)[C@H]2O)[C@H]2[C@@H]1C(=O)C[C@@H]2C [Verbenaline]
inactive: A549-ACTB-RAB5A 0 | A549-CANX-COX4 0 | A549-GM130-SQSTM1 0 | A549-TP53BP1-CLTA 0 | A549-TUBA1B-RELA 0 | HepG2-ACTB-RAB5A 0 | HepG2-CANX-COX4 0 | HepG2-GM130-SQSTM1 0 | HepG2-TP53BP1-CLTA 0 | HepG2-TUBA1B-RELA 0 | WPMY1-ACTB-RAB5A 0 | WPMY1-CANX-COX4 0 | WPMY1-GM130-SQSTM1 0 | WPMY1-TP53BP1-CLTA 0 | WPMY1-TUBA1B-RELA 0

CNC(=O)COC(=O)NCCC1CCN(c2cccc(C)n2)CC1
inactive: A549-ACTB-RAB5A 0 | A549-CANX-COX4 0 | A549-GM130-SQSTM1 0 | A549-TP53BP1-CLTA 0 | A549-TUBA1B-RELA 0 | HepG2-ACTB-RAB5A 0 | HepG2-CANX-COX4 0 | HepG2-GM130-SQSTM1 0 | HepG2-TP53BP1-CLTA 0 | HepG2-TUBA1B-RELA 0 | WPMY1-ACTB-RAB5A 0 | WPMY1-CANX-COX4 0 | WPMY1-GM130-SQSTM1 0 | WPMY1-TP53BP1-CLTA 0 | WPMY1-TUBA1B-RELA 0

C#C[C@]1(O)CC[C@H]2[C@@H]3CCC4=CCCC[C@@H]4[C@H]3C(=C)C[C@@]21CC [desogestrel]
inactive: A549-ACTB-RAB5A 0 | A549-CANX-COX4 0 | A549-GM130-SQSTM1 0 | A549-TP53BP1-CLTA 0 | A549-TUBA1B-RELA 0 | HepG2-ACTB-RAB5A 0 | HepG2-CANX-COX4 0 | HepG2-GM130-SQSTM1 0 | HepG2-TP53BP1-CLTA 0 | HepG2-TUBA1B-RELA 0 | WPMY1-ACTB-RAB5A 0 | WPMY1-CANX-COX4 0 | WPMY1-GM130-SQSTM1 0 | WPMY1-TP53BP1-CLTA 0 | WPMY1-TUBA1B-RELA 0

CCOC(=O)[C@H](CCc1ccccc1)N[C@@H](C)C(=O)N1CCC[C@H]1C(=O)O [enalapril]
inactive: A549-ACTB-RAB5A 0 | A549-CANX-COX4 0 | A549-GM130-SQSTM1 0 | A549-TP53BP1-CLTA 0 | A549-TUBA1B-RELA 0 | HepG2-ACTB-RAB5A 0 | HepG2-CANX-COX4 0 | HepG2-GM130-SQSTM1 0 | HepG2-TP53BP1-CLTA 0 | HepG2-TUBA1B-RELA 0 | WPMY1-ACTB-RAB5A 0 | WPMY1-CANX-COX4 0 | WPMY1-GM130-SQSTM1 0 | WPMY1-TP53BP1-CLTA 0 | WPMY1-TUBA1B-RELA 0

C[C@H](NC(=O)CCc1nc2ccccc2c(=O)[nH]1)c1ccccc1
inactive: A549-ACTB-RAB5A 0 | A549-CANX-COX4 0 | A549-GM130-SQSTM1 0 | A549-TP53BP1-CLTA 0 | A549-TUBA1B-RELA 0 | HepG2-ACTB-RAB5A 0 | HepG2-CANX-COX4 0 | HepG2-GM130-SQSTM1 0 | HepG2-TP53BP1-CLTA 0 | HepG2-TUBA1B-RELA 0 | WPMY1-ACTB-RAB5A 0 | WPMY1-CANX-COX4 0 | WPMY1-GM130-SQSTM1 0 | WPMY1-TP53BP1-CLTA 0 | WPMY1-TUBA1B-RELA 0

O=C1CN2Cc3c(ccc(Cl)c3Cl)N=C2N1 [Anagrelide hydrochloride]
inactive: A549-ACTB-RAB5A 0 | A549-CANX-COX4 0 | A549-GM130-SQSTM1 0 | A549-TP53BP1-CLTA 0 | A549-TUBA1B-RELA 0 | HepG2-ACTB-RAB5A 0 | HepG2-CANX-COX4 0 | HepG2-GM130-SQSTM1 0 | HepG2-TP53BP1-CLTA 0 | HepG2-TUBA1B-RELA 0 | WPMY1-ACTB-RAB5A 0 | WPMY1-CANX-COX4 0 | WPMY1-GM130-SQSTM1 0 | WPMY1-TP53BP1-CLTA 0 | WPMY1-TUBA1B-RELA 0

Cc1ccc(N(CC2=NCCN2)c2cccc(O)c2)cc1 [phentolamine]
inactive: A549-ACTB-RAB5A 0 | A549-CANX-COX4 0 | A549-GM130-SQSTM1 0 | A549-TP53BP1-CLTA 0 | A549-TUBA1B-RELA 0 | HepG2-ACTB-RAB5A 0 | HepG2-CANX-COX4 0 | HepG2-GM130-SQSTM1 0 | HepG2-TP53BP1-CLTA 0 | HepG2-TUBA1B-RELA 0 | WPMY1-ACTB-RAB5A 0 | WPMY1-CANX-COX4 0 | WPMY1-GM130-SQSTM1 0 | WPMY1-TP53BP1-CLTA 0 | WPMY1-TUBA1B-RELA 0

O=C(O)[C@]1(O)C[C@H](O)[C@@H](O)[C@@H](O)C1 [Quinic acid]
inactive: A549-ACTB-RAB5A 0 | A549-CANX-COX4 0 | A549-GM130-SQSTM1 0 | A549-TP53BP1-CLTA 0 | A549-TUBA1B-RELA 0 | HepG2-ACTB-RAB5A 0 | HepG2-CANX-COX4 0 | HepG2-GM130-SQSTM1 0 | HepG2-TP53BP1-CLTA 0 | HepG2-TUBA1B-RELA 0 | WPMY1-ACTB-RAB5A 0 | WPMY1-CANX-COX4 0 | WPMY1-GM130-SQSTM1 0 | WPMY1-TP53BP1-CLTA 0 | WPMY1-TUBA1B-RELA 0
